Compound activity (PubChem)
DT40 TDP1 CPT: qHTS for Inhibitors of human tyrosyl-DNA phosphodiesterase 1 (TDP1): qHTS in cells in presence of CPT | AID 686979, 2013 | chicken DT40 Tdp1-/-;hTDP1 cells + 20 nM CPT, ATP luminescence, 48 h | Potency, µM (doses to about 46.2 µM), inactives show top-dose activity change, negative = growth inhibition, hits mostly inhibitors | hit rate 12% among 420,000; further: on the % scale 0 is the no-effect control and ±100 the full control effect; nearly all actives have a fitted effect of over 55% in size
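Chicken DT40 Tdp1-/- cells complemented with human TDP1, 400 cells/well, exposed to compounds plus 20 nM camptothecin for at least 48 h at 37 C; viability read as ATP content by CellTiter-Glo luminescence.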
HT1080 IDH1KD tx: qHTS for induction of synthetic lethality in tumor cells producing 2HG: qHTS for the HT-1080-IDH1KD cell line; AID 686971, 2013; Potency, µM (series often up to 46.1 µM), without a hit: at the top dose activity, negative = toxicity, most hits filed as cytotoxic; HT-1080 IDH1 knockdown viability, ATP luminescence, 48 h; hit rate 2% among 360,000;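 further: 0% = DMSO wells and -100% = cell-free medium wells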
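CellTiter-Glo luminescence after 48 h compound exposure at 37 degrees C of IDH1-knockdown HT-1080 cells in 5% FBS RPMI. %Activity scaled between DMSO wells and cell-free media wells, with curves fitted and assigned curve classes.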
DT40 TDP1 no CPT: qHTS for Inhibitors of human tyrosyl-DNA phosphodiesterase 1 (TDP1): qHTS in cells in absence of CPT | hit rate 15% among 420,000 | DT40 Tdp1-/- hTDP1 cells, no CPT, ATP luminescence, 48 h | AID 686978, 2013 | Potency, µM (doses to about 46.2 µM), inactives show at the top dose activity change, negative = growth inhibition, most hits filed as inhibitors; further: on the % scale 0 is the no-effect control and ±100 the full control effect; nearly all actives have a fitted effect of over 55% in size
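Cells were dispensed at 400 per well, compounds added by pin tool, plates incubated ≥48 hr at 37 °C, then CellTiter-Glo added for 30 min at room temperature before luminescence reading. Line: DT40 Tdp1-/- complemented with hTDP1; camptothecin omitted.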
HT1080NT lethal: qHTS for induction of synthetic lethality in tumor cells producing 2HG: qHTS for the HT-1080-NT fibrosarcoma cell line. HT-1080-NT fibrosarcoma viability, CellTiter-Glo ATP luminescence, 48 h. Potency, µM (doses to about 46.1 µM), for the others: top-dose activity, negative = less viability, most hits filed as cytotoxic. hit rate 1.6% among 360,000;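 further: NT is the 2HG producing partner of a matched IDH1 knockdown line; 0% = DMSO-treated cells and -100% = media-only wells without cells; nearly all actives have a fitted effect of over 55% in size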
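HT-1080-NT; 750 cells/well; 5% FBS RPMI; 48 h compound, 37 degrees C; CellTiter-Glo luminescence; curve fitting and curve-class assignment.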
TGFb inhibitor: qHTS for Inhibitors of TGF-b. HepG2 CAGA-GFP TGF-b/SMAD3 reporter, GFP fluorescence, 18 h; TGF-beta stimulated, 500 pg/mL final. Potency, µM (titrated, usually from 46.1 µM), without a hit: top-dose activity, negative = inhibition, most hits filed as inhibitors. hit rate 1.2% among 410,000; further: on the % scale 0 is the no-effect control and ±100 the full control effect; nearly all actives have a fitted effect of over 65% in size
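Using HEPG2 CAGA-GFP reporter cells at 1000 cells/well, we pinned test compounds, stimulated with recombinant TGF-beta (500 pg/mL final) and measured total well GFP after 18 h.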
HepG2 viability: qHTS for Inhibitors of TGF-b: Cytotox Counterscreen; Potency, µM (titrated, usually from 46.1 µM), inactives show at the top dose activity change, negative = cytotoxicity, usual class: cytotoxic; HepG2 CAGA-GFP viability, ATP luminescence, 18 h; hit rate 0.76% among 410,000
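CellTiter-Glo luminescence gave cytotoxicity after 18 hours at 37 degrees C. The cells were HepG2 CAGA-GFP in 1% FBS DMEM, stimulated with 500 pg/mL TGF-beta after compound addition. %Activity was normalised to no-cell wells (complete cell-killing) and DMSO (no toxicity), and curves were fitted and classified.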
* hit, by the source's call; ? = inconclusive; . = no result given; [ ] = another dose, or the depositor's remark. An excerpt weighted towards active compounds, which were near 17% of everything screened. The call rests on the fitted dose curve; in most records, active means well fitted curve in the direction sought with a large enough effect; inconclusive means small, poorly fitted or top-dose-only effect, or another doubt; inactive means no such curve, though single readings can be large; an effect the other way counts as inactive or inconclusive. Potency means the concentration at half of the fitted maximal effect.

SMILES	DT40 TDP1 CPT	HT1080 IDH1KD tx	DT40 TDP1 no CPT	HT1080NT lethal	TGFb inhibitor	HepG2 viability
Cn1cnc([N+](=O)[O-])c1S(=O)(=O)Nc1ccccc1	16.4µM*	?	14.6µM*	10.3µM*	-5.5%	-24.1%
Cc1cccc(CCNC(=O)C2CCN(S(=O)(=O)c3ccccc3)CC2)c1	-3.9%	0.1%	?	1.1%	-16.3%	-1.3%
CCN(CC)C(=O)c1[nH]cnc1C(=O)N[C@@H](C)C(=O)OCc1ccccc1	?	8.6%	10.3µM*	10.8%	?	-14.5%
Cc1ccc(NCc2cccn2-c2nnc(N3CCC(C(=O)NCCc4ccc(Cl)cc4)CC3)s2)cc1	?	.	13µM*	.	.	-24.6%
Cc1cc(S(=O)(=O)Nc2ncnc3sccc23)ccc1F	-5.9%	-1.1%	-12.2%	1.6%	0.8%	-6.2%
Cc1ccc(N(C)S(=O)(=O)c2ccc(-c3cnc(C4CC4)o3)cc2)cc1	0.0291µM*	?	0.0184µM*	?	6.31µM*	-5.0%
Cc1ccc(OCC(=O)Nc2ccc(Cl)c(-c3nc4ncccc4o3)c2)c(C)c1	?	.	14.6µM*	.	?	-19.0%
Cc1cc(C)n(CCc2nc(-c3ccc(F)cc3)cs2)n1	?	-2.7%	?	-3.0%	-12.0%	-10.9%
CCN(Cc1ccncc1)C(=O)c1cc(COc2ccc(OC)cc2Cl)on1	16.4µM*	-9.6%	?	-4.1%	-4.3%	-37.5%
CC(=O)c1ccc(N2CCN(C(=S)Nc3cccc(F)c3)CC2)cc1	?	?	14.6µM*	?	0.0%	-8.3%
C=CCC1(NC(C)c2ccccc2)CCCCC1 (centres undefined)	-13.9%	-3.2%	-19.7%	-1.0%	?	7.1%
Cc1cccc(C)c1NC(=O)N1CCC(C(=O)c2ccc(F)cc2)CC1	9.9%	2.8%	-19.4%	4.4%	12.9%	1.1%
CCn1c(=O)cc(SCC(=O)NCC2CCCO2)c2ccccc21 (centres undefined)	0.2%	4.0%	1.3%	11.5%	3.3%	-11.2%
Cc1cc(-c2ccc(S(=O)(=O)Nc3ccccc3F)s2)on1	-18.0%	.	?	.	-12.9%	-9.0%
Clc1ccc(-c2csc(N3CCSCC3)n2)cc1	-16.4%	7.8%	28.6%	6.3%	-3.8%	-5.2%
O=C(COc1ccccc1)Nc1nc2cc3c(cc2s1)OCCO3	-0.2%	1.5%	12.9%	-16.2%	-3.1%	3.6%
C/C(=N\NC(=O)COc1cccc(C)c1)c1ccc2ccccc2c1O	?	?	?	20.6µM*	5.62µM*	-58.6%
Cc1ccccc1-c1nc(CN2CCCC(C(=O)NCCCN3CCOCC3)C2)c(C)o1 (centres undefined)	3.5%	-2.1%	?	-26.4%	?	-26.1%
OCCCNCc1cc2ccc(F)cc2nc1N1CCN(c2cccc(Cl)c2)CC1	-6.4%[9.04 µM]	.	-38.0%	.	.	.
Fc1ccc(-c2nc3c4ccccc4ccn3c2Cc2cccc(Cl)c2)cc1	16.4µM*	-23.0%	16.4µM*	-33.6%	?	-23.5%
O=C(CSc1n[nH]c(-c2ccccc2O)n1)N1CCCc2ccccc21	?	16.4µM*	20.6µM*	?	-18.1%	-36.8%
CCN(CC)C(=O)NC1CC(=O)N(c2ccc(OC)cc2)C1 (centres undefined)	-20.8%	6.0%	-8.0%	12.2%	-0.1%	-0.5%
CCOC(=O)c1ccc2nc(C)cc(Nc3ccc(OC(C)C)cc3)c2c1	23.1µM*	.	18.4µM*	.	?	-52.8%
